Data published in PubChem BioAssay AID1851 (National Center for Advancing Translational Sciences (NCATS), 2009).
In all, about 16,000 compounds went through this assay and about 2,600 (16%) were called active. Another 20% or so got no clear call; they are omitted. Not all results are given here. Unmarked numbers belong to inactive results. The call rests on the fitted dose curve; in most records, active means well fitted curve in the direction sought with a large enough effect; inconclusive means small, poorly fitted or top-dose-only effect, or effect the other way; inactive means no such curve, though single readings can be large or run the other way.

target: Cytochrome P450 2D6 (Homo sapiens) (UniProt P10635); test: Cytochrome panel assay with activity outcomes; details: recombinant CYP, pro-luciferin dealkylation, luminescence, p450-cyp2d6; series mostly up to 57.1 µM; activity, negative = inhibition: at the top concentration
On the % scale 0 is the no-effect control and ±100 the full control effect.

Chain of Cytochrome P450 2D6 (Homo sapiens) (P10635 whole entry, looked up): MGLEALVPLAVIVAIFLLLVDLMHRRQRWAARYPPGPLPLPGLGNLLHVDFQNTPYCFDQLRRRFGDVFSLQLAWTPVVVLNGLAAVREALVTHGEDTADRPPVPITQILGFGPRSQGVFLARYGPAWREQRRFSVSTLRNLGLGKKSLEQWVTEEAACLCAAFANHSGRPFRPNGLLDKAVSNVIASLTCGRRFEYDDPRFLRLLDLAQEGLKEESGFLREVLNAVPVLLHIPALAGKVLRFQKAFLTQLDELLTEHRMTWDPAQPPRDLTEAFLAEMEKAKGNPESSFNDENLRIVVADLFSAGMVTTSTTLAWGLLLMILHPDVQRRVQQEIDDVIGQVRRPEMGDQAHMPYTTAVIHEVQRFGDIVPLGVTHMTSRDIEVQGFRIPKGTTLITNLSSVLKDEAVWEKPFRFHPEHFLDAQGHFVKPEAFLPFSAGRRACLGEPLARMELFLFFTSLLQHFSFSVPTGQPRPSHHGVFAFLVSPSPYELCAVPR

| Compound | AC50 | activity, negative = inhibition |
| --- | --- | --- |
| C=CCn1c(=O)c2c(nc(Br)n2Cc2ccccc2Cl)n(C)c1=O |  | -6.43% |
| CCC(C)(C)NC(=O)c1ccc2c(c1)N(CC(=O)OC)C(=O)C(C)(C)O2 |  | -7.52% |
| N=C(N)C(N=Nc1ccccc1)C(=N)N (stereo unspecified) |  | -0.561% [at 11.4 µM] |
| CN(NC(=O)NN)c1ncc(C(F)(F)F)cc1Cl |  | -8.29% |
| CC(=O)Nc1ccc(Nc2ncnc3c2cnn3-c2ccccc2)cc1 |  | -16.2% |
| O=C(Nc1ccc(Br)cc1)C1CCC(=O)N1Cc1ccccc1Cl (stereo unspecified) |  | -23.9% |
| CCN1CCC[C@@H]1CNC(=O)c1cc(S(N)(=O)=O)ccc1OC |  | -10.7% |
| CN(C)C(=O)Oc1cccc([N+](C)(C)C)c1 |  | 3.32% |
| Cc1ccc(-c2nn(C)c(=O)c3ccccc23)cc1CNC(=O)Cn1nc(-c2ccccc2)c2ccccc2c1=O |  | -9.89% |
| CC(C)CO/N=C1/C[C@@H](O)[C@@H](O)[C@@H]2[C@@H]3C(=O)N([C@@H](C)c4ccccc4)C(=O)[C@H]3CC[C@H]12 |  | -7.99% [at 11.4 µM] |
| CCOC(=O)c1cc2c(=O)n3ccccc3nc2n(CCCOC)c1=NC(=O)C(C)(C)C |  | -7.61% |
| CCN=C(Nc1ccc(Cl)cc1)c1cccnc1 |  | -28.9% |
| CC(C)C(=O)NCCn1ccc2ccccc21 |  | -12.4% |
| COCCn1c(=O)c(-c2cccc(Cl)c2)nc2cncnc21 |  | -8.21% |
| CCCS(=O)(=O)N1CCCC(C(=O)N2CCOCC2)C1 (stereo unspecified) |  | -6.68% |
| O=C(NC(Cc1ccccc1)C(=O)O)/C(=C\c1ccco1)NC(=O)c1ccc(Br)cc1 (stereo unspecified) |  | -2.43% |
| COc1cc(CNCCc2ccccc2)ccc1OCC(=O)NC(C)(C)C | 3.16 µM (active) |  |
| Cc1cnc(CNc2nc(-c3ccc(C(=O)N(C)C)cc3)nc3ccccc23)cn1 |  | -18.2% |
| CCCS(=O)(=O)N1CCCC(C(=O)NCCCN2CCN(c3ccccc3F)CC2)C1 (stereo unspecified) | 10 µM (active) |  |
| Cc1cc2ccccn2c1C(=O)c1nc(N2CCOCC2)ncc1Cl |  | -6.91% |
| COc1ccc(Oc2ncc3nc(-c4cccs4)c(=O)n(-c4ccccc4)c3n2)cc1 |  | 0.931% |
| C[N+]1(C)CCC(OC(=O)C(c2ccccc2)c2ccccc2)CC1 |  | -11.7% |

| Compound | AC50 | activity, negative = inhibition |
| --- | --- | --- |
| Cn1cc(-c2nc3cncnc3n(CCN)c2=O)c2ccccc21 |  | -6.64% |
| COc1ccc(CNc2ccnc(-c3ccccc3CN(C)C)n2)c(OC)c1 | 1 µM (active) |  |
| COc1cc(NS(C)(=O)=O)ccc1Nc1c2ccccc2nc2ccccc12 |  | -12.4% |
| OC[C@@H]1O[C@@H](n2cnc3c(SCc4ccccc4)ncnc32)[C@@H](O)[C@H]1O |  | -0.968% [at 11.4 µM] |
| COc1ccc(N2CCN(CCNC(=O)c3c(C)cc(=O)oc3C)CC2)cc1 |  | 2.34% |
| Clc1ccc(Cn2c(-c3cccnc3Cl)nc3ccccc32)c(Cl)c1 | 7.94 µM (active) |  |
| COc1ccc(S(=O)(=O)N2CCCN(CC(=O)Nc3ccc(OC)c(Cl)c3)CC2)cc1 | 11.2 µM (active) |  |
| c1ccc(-c2nnc(SCCC3OCCCO3)o2)cc1 |  | 0.844% |
| CN(C)Cc1ccccc1-c1nccc(NCc2cccs2)n1 | 1.58 µM (active) |  |
| CC(C)CC(C(=O)NCC1CCCO1)N(C(=O)Cn1nnc(-c2ccc(F)cc2)n1)c1cccc(C(F)(F)F)c1 (stereo unspecified) | 12.6 µM (active) |  |
| C[C@@H](C[C@H](N)C(=O)O)C(=O)O |  | 14.5% [at 11.4 µM] |
| COc1ccc(NC(=O)N2CCC3(CC2)CCN(S(C)(=O)=O)CC3)cc1 |  | -3.87% |
| Cc1ccccc1-c1cncnc1N1CCN(C)CC1 | 12.6 µM (active) |  |
| CCOC(=O)c1ccccc1NC(=O)CSc1cccc[n+]1[O-] |  | -7.26% |
| O=S(=O)(O)c1cc(O)c2c(N=Cc3ccccc3O)cc(S(=O)(=O)O)cc2c1 |  | -8.82% [at 11.4 µM] |
| COc1ccc(-n2c(C)n[nH]c2=O)cc1OC |  | 6.47% |
| C[N+](C)(C)c1nc(N)nc2c1ncn2[C@H]1O[C@@H](CO)[C@@H](O)[C@H]1O |  | 6.01% [at 11.4 µM] |
| O=C(Oc1ccccc1)N1CCC2(CC1)CCN(c1ccccn1)CC2 |  | -5.69% |
| O=c1c(-c2ccc(F)cc2)nc2cnc(N3CCOCC3)nc2n1Cc1cccs1 |  | -3.77% |
| CCn1c(=N)c(S(=O)(=O)c2ccc(F)cc2)cc2c(=O)n3ccccc3nc21 | 0.794 µM (active) |  |
| CCCC(=O)n1nc(-c2cccnc2)nc1N |  | 10.8% |
| COCCNc1cc(-c2c(C)noc2C)ncn1 |  | 7.09% |

| Compound | AC50 | activity, negative = inhibition |
| --- | --- | --- |
| Cc1ccc(C(c2nnnn2C2CCCC2)N2CCN3CCCC3C2)cc1 (stereo unspecified) | 0.447 µM (active) |  |
| CC(C)(C)c1ccc(-c2c(C#N)c(N)nc3c2CCCC3)s1 |  | -10.7% |
| Cc1ccc(Nc2nc(Cl)nc(N(C)C#N)n2)cc1 |  | 1.15% |
| CC(C)(N)C(=O)N[C@@H]1C(=O)N2[C@@H]1SC(C)(C)[C@H]2C(=O)O |  | 5.23% [at 11.4 µM] |
| CCn1c2ccccc2c2cc(/C=N/n3cn[nH]c3=S)ccc21 |  | -7.55% |
| COc1ccccc1N1CCN(CCN2C(=O)c3ccccc3C(C)(C)C2=O)CC1 |  | -4.41% |
| CC1(C)SC(=S)N(NC(=O)Nc2ccccc2)C1N(O)C(=O)Nc1ccccc1 (stereo unspecified) | 25.1 µM (active) |  |
| CCOC(=O)C1CCCN(C(=O)c2cc3nc(-c4ccc5c(c4)OCO5)cc(C(F)(F)F)n3n2)C1 (stereo unspecified) |  | -22.8% |
| COc1ccc(Oc2ncc3nc(-c4cccs4)c(=O)n(C)c3n2)cc1 |  | -1.75% |
| COC(Cc1nnc(SC)n1-c1ccccc1)OC |  | 10.6% |
| O=C1C(=O)N(Cc2ccc(Cl)c(Cl)c2)c2ccccc21 | 3.98 µM (active) |  |
| Cc1ccc(C(=O)NC(=S)NCC(=O)c2ccccc2)cc1 |  | -0.0035% |
| CN(CC(=O)N1CCN(c2ccccc2)CC1)S(=O)(=O)c1cnc[nH]1 | 14.1 µM (active) |  |
| CCCCOC(OCCCC)[C@H](O)CSc1ccc2ccccc2c1 |  | -15.8% [at 11.4 µM] |
| CC[C@](N)(CCC(=O)O)C(=O)O |  | -1.06% |
| CC(C)CN1CCC2(CC1)CCN(C(=O)c1ccncc1)CC2 | 3.98 µM (active) |  |
| COc1ccc(NC(=O)CSc2nncn2C)c([N+](=O)[O-])c1 |  | -8.81% |
| COCCn1c(=O)c(-c2cc(F)cc(F)c2)nc2cnc(Oc3cccc(Cl)c3)nc21 |  | -0.734% |
| O=C(O)/C=C\c1c2ccc(=O)c(O)c-2oc2c(O)c(O)ccc12 |  | -4.81% [at 11.4 µM] |
| CCC(=O)O[C@@]1(C(=O)SCF)[C@@H](C)C[C@H]2[C@@H]3C[C@@H](F)C4=CC(=O)C=C[C@@]4(C)[C@]3(F)[C@@H](O)C[C@]21C |  | -10.4% [at 25.6 µM] |
| CCc1cccc(NC(=O)CN(C)S(=O)(=O)c2cnc[nH]2)c1 |  | -12.6% |
| CCCCNC(=O)C1CCN(Cc2ccccn2)CC1 | 8.91 µM (active) |  |
